The supplement of paper PMC9262897, “Low-cost anti-mycobacterial drug discovery using engineered E. coli” (Nature Communications, 2022)
Where a name gives a salt, the structure may show the parent alone. ± gives the standard deviation of the averaged measurements.

Legend:
Assay in all cases: growth (OD600 after 10 h); higher = more growth (less inhibition)
[1] = system: E. coli TESEC Alr+ wild-type control; details: compound 0.1 mM; raw OD600 reference: median of DMSO wells 0.241, cell-free background 0.041
Procedure: (§1)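 TESEC Mtb Alr E. coli, or the Alr+ wild-type control, in 384-well plates with Prestwick library compounds at 0.1 mM and 1% DMSO, across arabinose induction levels of 1E3 to 1E7 nM. Growth is read as OD600 after 10 h at 37 °C in triplicate biological replicates.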

E. coli TESEC Mtb Alr [2] = details: compound 0.1 mM
Procedure: as §1

E. coli TESEC Mtb Asd = details: compound 0.1 mM
Procedure: (§2)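 TESEC E. coli strains in which the native enzyme is deleted and replaced by arabinose-inducible Mtb Asd, DapB, CysH or TrpD, each grown in its selective medium. Strains were screened against the Prestwick library at 0.1 mM and 1% DMSO in 384-well format at low and high arabinose induction. Growth is read as OD600 after 10 h in triplicate.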

E. coli TESEC Mtb DapB = details: compound 0.1 mM
Procedure: as §2

[3] = system: E. coli TESEC Alr+ wild-type control; details: compound 0.1 mM; raw OD600 reference: median of DMSO wells 0.49, cell-free background 0.052
Procedure: (§3)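 TESEC Mtb Alr E. coli (ΔaraC ΔtolC ΔentC Δalr ΔdadX, arabinose-inducible Mtb Alr) or the Alr+ wild-type control strain, grown in defined M9-fructose medium without D-alanine in 96-well plates with Prestwick library compounds at 0.1 mM and 1% DMSO. Low Alr induction is 0.1 µM arabinose and high induction is 10 mM arabinose.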

E. coli TESEC Mtb Alr [4] = details: compound 0.1 mM; remark: listed apart in the source
Procedure: as §3

[5] = arabinose 1000 nM, raw OD600 reference: median of DMSO wells 0.294, cell-free background 0.041
[6] = arabinose 10000 nM, raw OD600 reference: median of DMSO wells 0.264, cell-free background 0.041
[7] = arabinose 100000 nM, raw OD600 reference: median of DMSO wells 0.201, cell-free background 0.041
[8] = arabinose 1000000 nM, raw OD600 reference: median of DMSO wells 0.193, cell-free background 0.041
[9] = arabinose 10000000 nM, raw OD600 reference: median of DMSO wells 0.146, cell-free background 0.041
[10] = arabinose induction (level): High, raw OD600 reference: median of DMSO wells 0.331, cell-free background 0.041
[11] = arabinose induction (level): Low, raw OD600 reference: median of DMSO wells 0.417, cell-free background 0.041
[12] = arabinose induction (level): High, raw OD600 reference: median of DMSO wells […], cell-free background 0.041
[13] = arabinose induction (level): Low, raw OD600 reference: median of DMSO wells 0.227, cell-free background 0.041
[14] = arabinose 100 nM, raw OD600 reference: median of DMSO wells 0.413, cell-free background 0.052
[15] = arabinose 10000000 nM, raw OD600 reference: median of DMSO wells […], cell-free background 0.052

For `CCN(CC)CCNC(C(=O)OCCC(C)C)c1ccccc1` (stereo not given) [Camylofine chlorhydrate], which growth [1] is on record?
The growth was 0.198 ± 0.0073.

And the growth (E. coli TESEC Mtb Alr [2]; [5])?
Its growth is 0.254 ± 0.0087.

And the growth (E. coli TESEC Mtb Alr [2]; [6])?
The growth was 0.261 ± 0.0027.

And the growth (E. coli TESEC Mtb Alr [2]; [7])?
The growth was 0.208 ± 0.017.

What about the growth (E. coli TESEC Mtb Alr [2]; [8]) of the same compound?
The growth was 0.156 ± 0.0056.

What about the growth (E. coli TESEC Mtb Alr [2]; [9]) of the same compound?
Its growth is 0.148 ± 0.0031.

What about the growth (E. coli TESEC Mtb Asd; [10]) of the same compound?
The growth was 0.228 ± 0.046.

And the growth (E. coli TESEC Mtb Asd; [11])?
Its growth is 0.372 ± 0.11.

What about the growth (E. coli TESEC Mtb DapB; [12]) of the same compound?
Its growth is 0.153 ± 0.013.

What about the growth (E. coli TESEC Mtb DapB; [13]) of the same compound?
The growth was 0.171 ± 0.016.

What about the growth [3] of the same compound?
The growth was 0.559 ± 0.084.

What about the growth (E. coli TESEC Mtb Alr [4]; [14]) of the same compound?
Its growth is 0.406 ± 0.012.

What about the growth (E. coli TESEC Mtb Alr [4]; [15]) of the same compound?
Its growth is 0.341 ± 0.012.

With `NC[C@H]1O[C@H](O[C@H]2[C@H](O)[C@@H](O[C@H]3O[C@H](CO)[C@@H](O)[C@H](N)[C@H]3O)[C@H](N)C[C@@H]2N)[C@H](N)C[C@@H]1O` [Tobramycin] as the compound, how does the growth [1] read?
The growth was 0.0408 ± 0.00049.

And the growth (E. coli TESEC Mtb Alr [2]; [5])?
The growth was 0.0407 ± 0.00085.

And the growth (E. coli TESEC Mtb Alr [2]; [6])?
The growth was 0.03917 ± 0.00021.

What about the growth (E. coli TESEC Mtb Alr [2]; [7]) of the same compound?
Its growth is 0.0411 ± 0.00055.

And the growth (E. coli TESEC Mtb Alr [2]; [8])?
The growth was 0.03913 ± 0.00031.

And the growth (E. coli TESEC Mtb Alr [2]; [9])?
The growth was 0.04083 ± 5.8e-05.

What about the growth (E. coli TESEC Mtb Asd; [10]) of the same compound?
Its growth is 0.0498 ± 0.00085.

What about the growth (E. coli TESEC Mtb Asd; [11]) of the same compound?
The growth was 0.0468 ± 0.0021.

What about the growth (E. coli TESEC Mtb DapB; [12]) of the same compound?
The growth was 0.04757 ± 0.0004.

And the growth (E. coli TESEC Mtb DapB; [13])?
Its growth is 0.0491 ± 0.0037.

What about the growth [3] of the same compound?
The growth was 0.04933 ± 0.00049.

What about the growth (E. coli TESEC Mtb Alr [4]; [14]) of the same compound?
The growth was 0.0513 ± 0.0001.

What about the growth (E. coli TESEC Mtb Alr [4]; [15]) of the same compound?
The growth was 0.0502 ± 0.001.

Which growth [1] does the source give for `Cc1ccsc1/C=C/C1=NCCCN1C` [Morantel tartrate] here?
Its growth is 0.248 ± 0.0087.

And the growth (E. coli TESEC Mtb Alr [2]; [5])?
The growth was 0.306 ± 0.0079.

And the growth (E. coli TESEC Mtb Alr [2]; [6])?
The growth was 0.252 ± 0.0038.

And the growth (E. coli TESEC Mtb Alr [2]; [7])?
Its growth is 0.204 ± 0.012.

And the growth (E. coli TESEC Mtb Alr [2]; [8])?
The growth was 0.176 ± 0.0069.

What about the growth (E. coli TESEC Mtb Alr [2]; [9]) of the same compound?
The growth was 0.1525 ± 0.00097.

What about the growth (E. coli TESEC Mtb Asd; [10]) of the same compound?
The growth was 0.358 ± 0.016.

And the growth (E. coli TESEC Mtb Asd; [11])?
Its growth is 0.379 ± 0.034.

And the growth (E. coli TESEC Mtb DapB; [12])?
The growth was 0.205 ± 0.038.

And the growth (E. coli TESEC Mtb DapB; [13])?
The growth was 0.294 ± 0.089.

And the growth [3]?
The growth was 0.513 ± 0.029.

What about the growth (E. coli TESEC Mtb Alr [4]; [14]) of the same compound?
The growth was 0.409 ± 0.0089.

And the growth (E. coli TESEC Mtb Alr [4]; [15])?
The growth was 0.259 ± 0.17.

For `O=c1n(CCCN2CCN(c3cccc(Cl)c3)CC2)nc2ccccn12` [Trazodone hydrochloride], which growth [1] is on record?
Its growth is 0.203 ± 0.0052.

And the growth (E. coli TESEC Mtb Alr [2]; [5])?
Its growth is 0.24 ± 0.011.

And the growth (E. coli TESEC Mtb Alr [2]; [6])?
The growth was 0.235 ± 0.0052.

What about the growth (E. coli TESEC Mtb Alr [2]; [7]) of the same compound?
Its growth is 0.159 ± 0.0089.

What about the growth (E. coli TESEC Mtb Alr [2]; [8]) of the same compound?
The growth was 0.105 ± 0.0032.

And the growth (E. coli TESEC Mtb Alr [2]; [9])?
Its growth is 0.13 ± 0.0034.

And the growth (E. coli TESEC Mtb Asd; [10])?
Its growth is 0.242 ± 0.051.

And the growth (E. coli TESEC Mtb Asd; [11])?
Its growth is 0.404 ± 0.099.

What about the growth (E. coli TESEC Mtb DapB; [12]) of the same compound?
Its growth is 0.189 ± 0.014.

And the growth (E. coli TESEC Mtb DapB; [13])?
The growth was 0.243 ± 0.057.

What about the growth [3] of the same compound?
The growth was 0.471 ± 0.043.

And the growth (E. coli TESEC Mtb Alr [4]; [14])?
Its growth is 0.406 ± 0.0066.

What about the growth (E. coli TESEC Mtb Alr [4]; [15]) of the same compound?
The growth was 0.255 ± 0.028.

What does the source list for `CN(C)CCOC(=O)C(c1ccccc1)C1(O)CCCC1` (stereo not given) [Cyclopentolate hydrochloride]?
growth [1]: 0.219 ± 0.0068; growth (E. coli TESEC Mtb Alr [2]; [5]): 0.29 ± 0.0093; growth (E. coli TESEC Mtb Alr [2]; [6]): 0.27 ± 0.01; growth (E. coli TESEC Mtb Alr [2]; [7]): 0.183 ± 0.014; growth (E. coli TESEC Mtb Alr [2]; [8]): 0.19 ± 0.018; growth (E. coli TESEC Mtb Alr [2]; [9]): 0.133 ± 0.0078; growth (E. coli TESEC Mtb Asd; [10]): 0.198 ± 0.013; growth (E. coli TESEC Mtb Asd; [11]): 0.334 ± 0.1; growth (E. coli TESEC Mtb DapB; [12]): 0.192 ± 0.021; growth (E. coli TESEC Mtb DapB; [13]): 0.231 ± 0.045; growth [3]: 0.54 ± 0.099; growth (E. coli TESEC Mtb Alr [4]; [14]): 0.4313 ± 0.0024; growth (E. coli TESEC Mtb Alr [4]; [15]): 0.316 ± 0.018
